Data reported in PubChem BioAssay AID1159580 (chemical genetic matrix, 2015).
Hit rate of the full screen: of about 5,500 compounds, about 2,000 (36%) were called active. Inconclusive results (about 18%) are left out. No stated cut-off is given here; in the data, active means normalized growth mostly below about 0.91 (no sharp cut-off); inconclusive means no clear call, values can overlap the other calls; inactive means mostly above about 0.92. The list shows a part of the results.

Test: chemical genetic growth profiling, strain panel (AID 1159580);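 further: tested at 20 µM; growth read once vehicle control cultures reached saturation at 30 °C; 1 = growth at the plate median or of vehicle wells; lower values mean less growth of the strain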
Conditions: growth OD

Measured: normalized growth

CC(=O)CC(c1ccccc1)c1c(O)c2ccccc2oc1=O (configuration not stated)
inactive: S. cerevisiae deletion strains, locus YJR075W, strain HOC1, hits give low values 0.981 | S. cerevisiae deletion strains, locus YKL009W, strain mrt4, hits give low values 1 | S. cerevisiae deletion strains, locus YKL068W, hits give low values 1 | S. cerevisiae deletion strains, locus YKL085W, strain MDH1 (second series), hits give low values 0.954 | S. cerevisiae deletion strains, locus YKL085W, strain MDH1, hits give low values 0.954 | S. cerevisiae deletion strains, locus YKL160W, strain elf1, hits give low values 1 | S. cerevisiae deletion strains, locus YKL190W, strain CNB1, hits give low values 1.01 | S. cerevisiae deletion strains, locus YKR001C, strain vps1, hits give low values 1.02 | S. cerevisiae deletion strains, locus YKR026C, strain gcn3, hits give low values 0.992 | S. cerevisiae deletion strains, locus YKR091W, strain srl3, hits give low values 0.995 | S. cerevisiae deletion strains, locus YLL001W, strain dnm1, hits give low values 0.993 | S. cerevisiae deletion strains, locus YLL026W, hits give low values 0.988 | S. cerevisiae deletion strains, locus YLL041C, strain sdh2, hits give low values 0.997 | S. cerevisiae deletion strains, locus YLR027C, strain aat2, hits give low values 1 | S. cerevisiae deletion strains, locus YLR039C, strain RIC1, hits give low values 0.986 | S. cerevisiae deletion strains, locus YLR058C, strain SHM2, hits give low values 1.01 | S. cerevisiae deletion strains, locus YLR102C, strain apc9, hits give low values 1.01 | S. cerevisiae deletion strains, locus YLR113W, strain HOG1, hits give low values 0.922 | S. cerevisiae deletion strains, locus YLR221C, strain rsa3, hits give low values 1.01 | S. cerevisiae deletion strains, locus YLR258W, strain gsy2, hits give low values 1 | S. cerevisiae deletion strains, locus YLR262C, strain YPT6 (second series), hits give low values 0.881 | S. cerevisiae deletion strains, locus YLR262C, strain YPT6, hits give low values 0.99 | S. cerevisiae deletion strains, locus YLR268W, strain sec22, hits give low values 1.03 | S. cerevisiae deletion strains, locus YLR320W, strain mms22, hits give low values 1.01 | S. cerevisiae deletion strains, locus YLR330W, strain CHS5, hits give low values 1 | S. cerevisiae deletion strains, locus YLR342W, strain FKS1 (second series), hits give low values 1.02 | S. cerevisiae deletion strains, locus YLR342W, strain FKS1, hits give low values 0.995 | S. cerevisiae deletion strains, locus YLR357W, strain rsc2, hits give low values 1.03 | S. cerevisiae deletion strains, locus YLR370C, strain arc18, hits give low values 0.993 | S. cerevisiae deletion strains, locus YLR371W, strain rom2, hits give low values 1.02 | S. cerevisiae deletion strains, locus YLR384C, strain iki3, hits give low values 0.986 | S. cerevisiae deletion strains, locus YLR418C, strain cdc73, hits give low values 1.06 | S. cerevisiae deletion strains, locus YML016C, strain PPZ1, hits give low values 1.01 | S. cerevisiae deletion strains, locus YML032C, strain rad52, hits give low values 1.03 | S. cerevisiae deletion strains, locus YML120C, strain ndi1, hits give low values 1 | S. cerevisiae deletion strains, locus YML124C, strain tub3, hits give low values 1.01 | S. cerevisiae deletion strains, locus YMR058W, strain fet3, hits give low values 1.01 | S. cerevisiae deletion strains, locus YMR078C, strain ctf18, hits give low values 1.02 | S. cerevisiae deletion strains, locus YMR125W, strain sto1, hits give low values 1.01 | S. cerevisiae deletion strains, locus YMR129W, hits give low values 1 | S. cerevisiae deletion strains, locus YMR205C, strain PFK2, hits give low values 1.01 | S. cerevisiae deletion strains, locus YMR223W, strain ubp8, hits give low values 1.01 | S. cerevisiae deletion strains, locus YMR231W, strain pep5, hits give low values 1 | S. cerevisiae deletion strains, locus YMR263W, strain SAP30, hits give low values 1.01 | S. cerevisiae deletion strains, locus YMR307W, strain GAS1, hits give low values 1.05 | S. cerevisiae deletion strains, locus YNL067W, strain RPL9B, hits give low values 1.01 | S. cerevisiae deletion strains, locus YNL071W, strain lat1, hits give low values 1 | S. cerevisiae deletion strains, locus YNL128W, strain TEP1, hits give low values 1.03 | S. cerevisiae deletion strains, locus YNL153C, strain GIM3, hits give low values 1 | S. cerevisiae deletion strains, locus YNL183C, strain NPR1, hits give low values 0.942 | S. cerevisiae deletion strains, locus YNL209W, strain ssb2, hits give low values 0.998 | S. cerevisiae deletion strains, locus YNL233W, strain BNI4, hits give low values 1.01 | S. cerevisiae deletion strains, locus YNL248C, strain rpa49, hits give low values 1.01 | S. cerevisiae deletion strains, locus YNL250W, strain rad50, hits give low values 1.05 | S. cerevisiae deletion strains, locus YNL271C, strain bni1, hits give low values 1.01 | S. cerevisiae deletion strains, locus YNL298W, strain CLA4, hits give low values 1.03 | S. cerevisiae deletion strains, locus YNL307C, strain MCK1, hits give low values 1.06 | S. cerevisiae deletion strains, locus YNL322C, strain KRE1 (second series), hits give low values 0.989 | S. cerevisiae deletion strains, locus YNL322C, strain KRE1, hits give low values 1.02 | S. cerevisiae deletion strains, locus YNR049C, strain mso1, hits give low values 0.995 | S. cerevisiae deletion strains, locus YNR052C, strain pop2, hits give low values 1.03 | S. cerevisiae deletion strains, locus YOL006C, strain TOP1, hits give low values 1 | S. cerevisiae deletion strains, locus YOL012C, strain htz1 1.19 | S. cerevisiae deletion strains, locus YOL147C, strain pex11, hits give low values 1.01 | S. cerevisiae deletion strains, locus YOR001W, strain rrp6, hits give low values 1.02 | S. cerevisiae deletion strains, locus YOR061W, strain CKA2, hits give low values 1.01 | S. cerevisiae deletion strains, locus YOR069W, strain VPS5, hits give low values 1 | S. cerevisiae deletion strains, locus YOR070C, strain gyp1, hits give low values 0.996 | S. cerevisiae deletion strains, locus YOR080W, strain dia2, hits give low values 1 | S. cerevisiae deletion strains, locus YOR083W, strain WHI5, hits give low values 1.01 | S. cerevisiae deletion strains, locus YOR106W, strain vam3, hits give low values 0.992 | S. cerevisiae deletion strains, locus YOR136W, strain idh2, hits give low values 1.03 | S. cerevisiae deletion strains, locus YOR144C, strain elg1, hits give low values 1.01 | S. cerevisiae deletion strains, locus YOR184W, strain ser1, hits give low values 1.04 | S. cerevisiae deletion strains, locus YOR231W, strain MKK1, hits give low values 0.983 | S. cerevisiae deletion strains, locus YOR265W, strain rbl2, hits give low values 0.984 | S. cerevisiae deletion strains, locus YOR270C, strain vph1, hits give low values 1.02 | S. cerevisiae deletion strains, locus YOR290C, strain snf2, hits give low values 1.01 | S. cerevisiae deletion strains, locus YOR316C, strain cot1, hits give low values 1.01 | S. cerevisiae deletion strains, locus YPL051W, strain arl3, hits give low values 0.994 | S. cerevisiae deletion strains, locus YPL055C, strain LGE1, hits give low values 1.05 | S. cerevisiae deletion strains, locus YPL078C, strain atp4, hits give low values 1.02 | S. cerevisiae deletion strains, locus YPL106C, strain sse1, hits give low values 1.02 | S. cerevisiae deletion strains, locus YPL240C, strain hsp82, hits give low values 1 | S. cerevisiae deletion strains, locus YPL241C, strain CIN2, hits give low values 1.01 | S. cerevisiae deletion strains, locus YPL256C, strain CLN2, hits give low values 0.955 | S. cerevisiae deletion strains, locus YPR119W, strain clb2, hits give low values 1.01 | S. cerevisiae deletion strains, locus YPR141C, strain kar3, hits give low values 1.01 | S. cerevisiae deletion strains, locus YPR163C, strain tif3, hits give low values 1.02 | S. cerevisiae deletion strains, locus YPR167C, strain met16, hits give low values 1.01 | S. cerevisiae deletion strains, strain wtn01, hits give low values 1 | S. cerevisiae strains, strain wild type, hits give low values 1.02
